# Assay results taken from PubChem BioAssay.
# System: Fibrinogen (Alexa647-labelled)
# Test: Alexa647-fibrinogen binding to printed small molecules – biochemical, small-molecule microarray, 635/667 nm fluorescence, artefact control for SMM control-protein annotation, profiling panel (AID 1131);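 also: z-score merges 667 nm fluorescence with per-spot signal-to-noise over triplicate slides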
# Conditions: fibrinogen-A647 binding fluorescence, higher = more signal
row,SMILES,composite z-score
1,CC(C)=CCN[C@H](CO)c1ccccc1,0.118
2,CCCC#C[Si](O[C@H](CC)c1cn(Cc2cccc(Cl)c2)nn1)(C(C)C)C(C)C,0.684
3,C=CCOC(=O)[C@H]1[C@@H]2C(=O)O[C@@H](c3ccccc3)[C@@H](c3ccccc3)N2[C@@H](c2ccc(OCCOC(=O)[C@H]3C[C@H]4C(=O)N[C@@H](CCCCNC(C)=O)C(=O)N4[C@H]3c3cccc(OCCO)c3)cc2)[C@]12C(=O)Nc1ccccc12,0.525
4,C=C(COC)/C(=C/C[C@@H](OC(=O)c1ccncc1)c1ccc(CO)o1)c1cc(C(=O)OC)ccc1OC,0.933
5,CC(C)C(=C=CC[C@@H](O)c1ccc(OCCO)cc1)C[C@@H](O)COCc1ccccc1,0.602
6,CCCCCCc1nc(-c2cc(C)c(OC)c(C)c2)cc2c1[Si](C(C)C)(C(C)C)OC2,-0.419
7,COc1cc2c(cc1O)C(C1CC1)N(Cc1sc3ccccc3c1Cl)CC2 (stereo unspecified),0.762
8,COCCOC(=O)N1C(=O)[C@@]2(c3cc(C#CCC(C(=O)OC)C(=O)OC)ccc31)[C@H](C(=O)N1CCN(c3ncccn3)CC1)[C@H]1C(=O)O[C@H](c3ccccc3)[C@H](c3ccccc3)N1[C@@H]2c1ccccc1OCCO,0.997
9,C[C@H]1NC(=O)[C@@]23C(=O)N[C@@H](Cc4ccccc4)C2[C@H](C)[C@@]2(C)O[C@H]2C3/C=C/C/C=C\CNC(=O)[C@@H]2CCCN2C1=O (stereo partly specified),0.859
10,CCOC(=O)C[C@H]1[C@H](OC(=O)c2ccc(C(=O)c3ccccc3)cc2)[C@@H](NC(=O)c2ccc3ccccc3n2)c2cc(OCCCO)ccc2N1C(=O)c1ccccc1,0.807
11,CCCC[C@@H]1C[C@H]1[C@@H](NC(=O)c1cccs1)c1ccc(-c2ccccc2)cc1,0.149
12,COC(=O)[C@@]1(Cc2ccc(OC)cc2)[C@H]2c3cc(C(=O)N4CCCC4)n(Cc4ccc(O)c(OC)c4)c3C[C@H]2CN1C(=O)c1ccccc1,0.724
13,[N-]=[N+]=NCc1ccccc1C[C@]1(C(N)=O)COC(c2ccc(OCCCO)cc2)=N1,0.389
14,C=C(COC)C(=O)CC[C@@H](OC(C)=O)c1ccc(CO)o1,0.966
15,O=C1c2ccccc2[C@](Cc2ccccc2I)(C(=O)NCCN2CCOCC2)[C@H](c2ccc(CO)cc2)N1Cc1ccccc1Cl,0.929
16,COCCCNC(=O)[C@]1(CCC(=O)OC(C)(C)C)N=C(c2ccc(OCCCO)cc2)O[C@@H]1c1ccccc1CN=[N+]=[N-],0.197
17,C=CCNC(=O)[C@@H]1[C@H]2C(=O)O[C@H](c3ccccc3)[C@H](c3ccccc3)N2[C@H](c2ccc(OCCO)cc2)[C@@]12C(=O)Nc1ccc(C#CCC(C(=O)OC)C(=O)OC)cc12,0.641
18,COc1cc2c(cc1OC)CN(C(=O)[C@@H]1[C@H]3C(=O)O[C@H](c4ccccc4)[C@H](c4ccccc4)N3[C@H](c3ccccc3OCCO)[C@@]13C(=O)Nc1ccc(C#CCCO)cc13)CC2,0.966

row,SMILES,composite z-score
1,C=CCC(OC(C)=O)[C@@H]1[C@@H](N(Cc2cc3ccccc3o2)C(=O)c2cccc3ccccc23)c2cc(OCCCO)ccc2N1C(=O)c1ccc(-c2ccccc2)cc1 (stereo partly specified),-0.827
2,COC(=O)[C@@]1(Cc2ccc(F)cc2)[C@H]2c3cc(C(=O)N4CCCC4)n(CCCNc4ncc(C(F)(F)F)cc4Cl)c3C[C@H]2CN1C(=O)c1ccccc1,0.817
3,CC(C)N1C(=O)c2ccccc2[C@](C)(C(=O)NCCN2CCOCC2)[C@@H]1c1ccc(CO)cc1,-0.726
4,CC(C)C(=C=CC[C@@H](O)c1ccc(OCCO)cc1)C[C@@H](O)c1ccccn1,0.819
5,CO[C@H]1O[C@H](CO)[C@@H](OC(=O)Nc2ccc(Oc3ccccc3)cc2)[C@H](OC(=O)Nc2ccc3c(c2)OCO3)[C@H]1OC(=O)Nc1ccc2c(c1)OCO2,0.933
6,C=CCOC(=O)[C@H]1[C@@H]2C(=O)O[C@@H](c3ccccc3)[C@@H](c3ccccc3)N2[C@@H](c2ccc(OCCOC(=O)[C@@H]3C[C@@H]4C(=O)N[C@@H](CC(C)C)C(=O)N4[C@@H]3c3ccc(O)cc3)cc2)[C@]12C(=O)Nc1ccccc12,0.78
7,O=C(c1ccccc1)N1C(=O)[C@]2(COC(c3ccc(OCCCO)cc3)=N2)Cc2ccccc21,0.988
8,CCCc1cc2c(n1Cc1cc(F)cc(F)c1)C(C)C1CN(C(=O)c3ccccc3)C(C)(C(=O)OC)C21 (stereo unspecified),0.982
9,O=C(c1ccccc1)N1C(=O)[C@@]2(Cc3ccccc31)N=C(c1ccc(OCCCO)cc1)O[C@H]2c1ccccc1,0.657
10,CO[C@H]1O[C@H](CO)[C@@H](OC(=O)Nc2ccccc2)[C@H](OC(=O)Nc2ccccc2)[C@@H]1OC(=O)Nc1ccccc1,1.01
11,COc1ccc(CCNC(=O)[C@@]2(Sc3ccc(C)cc3)CC(=O)N(C3Cc4ccccc4C3)[C@@H]2c2ccc(CO)cc2I)cc1,-0.716
12,CCCCCN1CC=CC23O[C@@H]4C=CCCOC(=O)C4[C@H]2C(=O)N(CCCCCO)[C@@H]3C1=O (stereo partly specified),0.302
13,COc1cc2c(cc1OC)CN(C(=O)[C@H]1[C@@H]3C(=O)O[C@@H](c4ccccc4)[C@@H](c4ccccc4)N3[C@@H](c3ccc(O)cc3)[C@]13C(=O)Nc1ccc(C#CCCO)cc13)CC2,0.807
14,CN1C=C(C(=O)OCCS(C)(=O)=O)C(C(=O)OCCS(C)(=O)=O)=CC(c2ccc(CO)cc2)=CC1C1CC1 (stereo unspecified),0.28
15,C=C[C@H](CO[Si](CC)(CC)CC)N(Cc1ccc(OC(C)=O)c(OC)c1)S(=O)(=O)c1ccc(Br)cc1,0.967
16,C[N+](C)(C)CCCCCCNC(=O)[C@@H]1C[C@@H]2C(=O)N[C@@H](Cc3ccccc3)C(=O)N2[C@@H]1c1cccc(OCCO)c1,0.608
17,NC(=O)[C@@H]1[C@H]2C(=O)O[C@H](c3ccccc3)[C@H](c3ccccc3)N2[C@H](c2ccc(O)cc2)[C@@]12C(=O)Nc1ccccc12,-0.538
18,C=C(CCCC)/C(=C/C[C@@H](OC(C)=O)c1ccc(OCCO)cc1)c1cnc2ccccc2c1,0.539
